# Assay results from the supplement of paper PMC3414501.
# How the values were obtained:
# [1] = system: S. cerevisiae SK1 pCDA2-eGFP (USY613), sporulating; assay: CDA2-GFP sporulation assay sensitivity score (z-score vs DMSO controls); higher = stronger inhibition of sporulation, active = hit call of the paper;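 note: active if sensitivity score above 5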
# [2] = system: S. cerevisiae NKY1551 his4x/his4B, sporulating; assay: HIS4 meiotic recombination assay sensitivity score (z-score vs DMSO controls); higher = stronger inhibition of sporulation/recombination, active = hit call of the paper;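 note: active if sensitivity score above 5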
# [3] = system: S. cerevisiae AD1-9 (efflux-pump deficient), vegetative growth in YPD; assay: growth sensitivity score (doubling time z-score vs DMSO controls); higher = slower growth, strongly negative scores also mark growth inhibition (complete suppression), active = hit call of the paper
# Outline: (§1)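 Yeast (Saccharomyces cerevisiae BY4741 and AD1-9) was grown in rich medium in microtiter plates from a starting OD600 of 0.065, with optical density read every 15 min over 24 hours. The growth sensitivity score was the difference between compound and solvent-only means, divided by the solvent-only standard deviation. Every experiment had eight solvent-only wells.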
# [4] = system: S. cerevisiae BY4741 (wild-type), vegetative growth in YPD; assay: as above
# Outline: as §1
Compound,CDA2-GFP sporulation assay sensitivity score [1],HIS4 meiotic recombination assay sensitivity score [2],growth sensitivity score [3],growth sensitivity score [4]
"OCCN1C[C@H](O)[C@@H](O)[C@H](O)[C@H]1CO [Miglitol] (stock concentration (mM, diluted 1:100): 10)",1.46 (inactive),-0.62 (inactive),-2.16,-1.34 (inactive)
"CC[N+](C)(CC)CCOC(=O)C(O)(c1ccccc1)C1CCCCC1 (stereo not given) [Oxyphenonium bromide] (stock concentration (mM, diluted 1:100): 10)",0.76 (inactive),1.35 (inactive),-1.02 (inactive),0.39 (inactive)
"CCOC(=O)c1ncn2c1CN(C)C(=O)c1cc(F)ccc1-2 [Flumazenil] (stock concentration (mM, diluted 1:100): 10)",1.01 (inactive),-0.81 (inactive),-0.24 (inactive),1.4 (inactive)
"CO[C@H]1/C=C/O[C@@]2(C)Oc3c(C)c(O)c4c(c3C2=O)C2=NC3(CCN(CC(C)C)CC3)NC2=C(NC(=O)/C(C)=C\C=C\[C@H](C)[C@H](O)[C@@H](C)[C@@H](O)[C@@H](C)[C@H](OC(C)=O)[C@@H]1C)C4=O [Rifabutin] (stock concentration (mM, diluted 1:100): 10)",6 (inactive),-1.4 (inactive),1.43 (inactive),0.72 (inactive)
"CC1CCN(CCCC(=O)c2ccc(F)cc2)CC1 [Metylperon] (stock concentration (mM, diluted 1:100): 10)",4.44 (inactive),0.9 (inactive),1 (inactive),1.93 (inactive)
